Bioassay records deposited in PubChem BioAssay by National Center for Advancing Translational Sciences (NCATS).
POLH inh: DNA polymerase eta (human) inhibition. Q9Y253. recombinant Pol eta, fluorescent DNA replication assay. Potency, µM (top dose mostly 114 µM), for the others: at the top dose activity change, negative = inhibition, usual class: inhibitors. 1.2% of 390,000 active. AID 588591; further: potency means the concentration at half of the fitted maximal effect; on the % scale 0 is the no-effect control and ±100 the full control effect
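Fluorescent replication assay: 50 nM final substrate added after a 15 min room-temperature compound preincubation with 10 nM enzyme. Signal taken at 0 min and again at 10 min.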
PI4K2A block: PI4K2A (human) kinase inhibition; purified PI4K2A, ADP-Glo luminescence, 1 h; active compounds read low; activity change, negative = inhibition, % at 76.9 µM; 0.13% of 420,000 active; AID 1346378; in the data active means activity change below about -50%; inconclusive means mostly about -30% to -49%;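 further: -100% = wells without enzyme as full effect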
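In this quantitative HTS, ADP production by PI4K2A was quantified luminescently after 1 h at ambient temperature; 100 microM adenosine served as plate-quality control.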
POLK inh: blocks human DNA polymerase kappa activity | Q9UBT6 | purified Pol kappa, fluorescent DNA synthesis assay, 10 min | Potency, µM (highest dose often 107 µM), inactives show top-dose activity, negative = inhibition, most hits filed as inhibitors | 0.53% of 400,000 active | AID 588579; further: potency means the concentration at half of the fitted maximal effect; on the % scale 0 is the no-effect control and ±100 the full control effect
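50 nM final substrate added after 15 min RT preincubation of 10 nM Pol kappa with compound; fluorescence read at 0 and 10 min.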
PI5P4K alpha inh: inhibitors of human PI5P4K alpha; max response, %; 1.2% of 330,000 active; P48426; PI5P4Kalpha enzyme, ADP-Glo luminescence, 60 min; active compounds read low; AID 652105; active means max response of -50% or lower; inconclusive means between -30% and -50%; inactive means -30% or higher; further: value at the top dose of about 77 µM; on the % scale 0 is the no-effect control and ±100 the full control effect
Target sequence (P48426 whole entry, looked up): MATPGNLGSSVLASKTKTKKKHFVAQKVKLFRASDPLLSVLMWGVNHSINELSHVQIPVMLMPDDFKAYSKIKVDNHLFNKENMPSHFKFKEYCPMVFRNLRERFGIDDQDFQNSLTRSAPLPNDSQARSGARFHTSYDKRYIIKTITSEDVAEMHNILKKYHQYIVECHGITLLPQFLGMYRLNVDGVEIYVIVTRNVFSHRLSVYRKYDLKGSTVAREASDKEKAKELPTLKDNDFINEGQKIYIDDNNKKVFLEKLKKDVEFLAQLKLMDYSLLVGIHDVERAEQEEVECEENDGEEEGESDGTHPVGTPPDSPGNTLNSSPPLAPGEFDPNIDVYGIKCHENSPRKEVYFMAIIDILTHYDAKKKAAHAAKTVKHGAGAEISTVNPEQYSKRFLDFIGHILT
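ADP-Glo luminescence end-point after a 60 min room-temperature kinase reaction. PI5P4Kalpha and substrate in HEPES pH 7.4 buffer with EGTA, 0.1% CHAPS and 5% DMSO; ATP at 5 microM final.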
POLB inh: inhibitors of human DNA polymerase beta; P06746; Pol beta primer extension/strand displacement, fluorescence kinetic; Potency, µM (titrated, usually from 114 µM), for the others: at the highest dose activity change, negative = inhibition, hits mostly inhibitors; 1.3% of 340,000 active; further: potency means the concentration at half of the fitted maximal effect; on the % scale 0 is the no-effect control and ±100 the full control effect
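10 nM enzyme + cpd, 15 min RT; start with substrate 50 nM final; read 0 min and after 10 min RT. Corrected, normalized data; 4-parameter Hill curve fit.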
Pol iota inh: blocks human DNA polymerase iota activity; Q9UNA4; Pol iota fluorescent replication assay, 10 min; Potency, µM (series often up to 115 µM), without a hit: at the top dose activity, negative = inhibition, actives largely listed as inhibitors; 1% of 390,000 active; further: potency means the concentration at half of the fitted maximal effect
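Fluorescent replication assay read twice, at 0 min and 10 min after adding 50 nM (final) substrate. Enzyme (10 nM) and compounds were first incubated 15 min at room temperature; enzyme-free buffer wells were negative controls.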
ADP-Glo interf: ADP-Glo luciferase interference, PI5P4K counter-screen; shares compounds with PI5P4K alpha inh; ADP-Glo detection counter-screen, luciferase luminescence, no enzyme; Potency, µM (series often up to 76.9 µM), inactives show at the highest dose activity change, negative = inhibition, actives largely listed as inhibitors; 1,100 tested, under 10 active; AID 743285
Numbers without * were called inactive; i = inactive; ? = inconclusive; · = no result shown; [ ] = dose if it differs, or a comment. The list is not random: actives were taken first. Their share in the collection is about 2.8%. Unless noted, the call rests on the fitted dose curve; in most records, active means well fitted curve in the direction sought with a large enough effect; inconclusive means small, poorly fitted or top-dose-only effect, or another doubt; inactive means no such curve, though single readings can be large; an effect the other way counts as inactive or inconclusive.

SMILES	POLH inh	PI4K2A block	POLK inh	PI5P4K alpha inh	POLB inh	Pol iota inh	ADP-Glo interf
O=C(C[N+]12CCCc3cccc(c31)CCC2)c1ccc2ccc3cccc4ccc1c2c34	·	·	-11.4%	·	·	59.4%	·
CCc1ccccc1NC(=O)CSc1nc(-c2ccccc2OC)nc2c1Cc1c(CO)cnc(C)c1O2	4.6%	-5.6	-9.5%	·	?	3.7%	·
CC(=O)NC(Cc1ccc(I)cc1)C(=O)NCC(N)C(=O)c1ccccc1 (stereo not drawn)	·	·	-3.7%	·	·	-18.7%	·
Cc1ccc(-c2onc3ccc(C(=O)O)cc23)cc1	-6.5%	-1.5	-3.1%	-52.3*	?	?	0.7%
O=C(C[n+]1cccc2cccc(O)c21)c1ccc(Br)cc1	·	·	5.6%	·	·	23.8%	·
CCCOc1ccc(CSc2ncn[nH]2)cc1	-10.0%	-5.1	-1.9%	-70.7*	4.3%	?	3.2%
O=C(O)/C(=C\c1ccc(Cl)cc1)c1ccc(S(=O)(=O)N2CCCC2)s1	?	-7.6	?	1.3	·	-15.0%	·
Cn1c(SC/C=C/c2ccccc2)nnc1-c1cccnc1	·	-4.7	·	·	·	·	·
CCCCNC(=O)c1onc(CSc2ccc(OC)cc2)c1C(=O)O	-11.4%	-3.4	4.5%	-50.2*	14.3%	2.2%	-2.8%
COc1ccc(C2c3cccn3CCN2S(=O)(=O)c2ccc([N+](=O)[O-])cc2)cc1 (stereo not drawn)	-20.4%	5.7	-4.1%[60.1 µM]	·	-5.5%	29.1%	·
CSc1nc(-c2cccs2)c(C#N)c(=O)[nH]1	-11.5%	-2.9	1.9%	?	-0.6%	42.1%	·
CCOC(=O)C1=CCC(c2ccc(N(CC)CC)cc2)N(S(=O)(=O)c2ccc(C)cc2)C1c1ccc([N+](=O)[O-])cc1 (stereo not drawn)	·	1.4	·	-1.9	·	·	·
O=C(O)c1ccc(-c2nc(-c3ccccc3Cl)cs2)cc1	0.9%	-7.8	-6.4%	-65.4*	-2.3%	23.0%	2.0%
S=C(NCCCc1cnc[nH]1)NCCCN(CCc1ccc(Cl)cc1)c1ccc(Br)cn1	·	·	-6.4%	·	·	-3.8%	·
O=S(=O)(Nc1ccccc1N1CCCCC1)c1ccc(Cl)s1	-20.0%	-8.1	-6.3%	-54.8*	-13.3%	?	4.0%
CCCCNC(=O)CC1Nc2cc(C)c(C)cc2NC1=O (stereo not drawn)	2.8%	3.2	-1.3%	·	11.0%	5.0%	·
CC(C)C(=O)Nc1ccccc1N1CCN(S(C)(=O)=O)CC1	1.7%	-9.0	2.6%	0.0	?	-7.8%	-5.4%
COc1ccc2nc(Nc3sc4c(c3C(N)=O)CCCC4)sc2c1	-11.6%	-4.4	-26.6%	-70.4*	16.6%	6.4%	0.9%
CN(C)c1ccc(C(=S)Nc2ccccc2)cc1	-14.2%	-3.7	0.3%	3.9	-24.7%	0.1%	·
CC(=O)Nc1ccc(SCC(CC(C)C)N2CCN(C)CCC2=O)cc1 (stereo not drawn)	·	·	13.0%	·	·	-9.3%	·
COc1cccc(Nc2nc(C(N)Cc3ccccc3)cs2)n1 (stereo not drawn)	·	-4.8	·	3.3	·	·	·
Cn1c(=O)c2c(-c3ccccc3)n(-c3cccc(O)c3)cc2n(C)c1=O	·	-3.0	·	-50.4*	·	·	-1.5%
CCS(=O)(=O)c1ccc2oc(Nc3ccc(C(C)C)cc3)nc2c1	-13.5%	1.1	-3.9%	-50.4*	0.9%	-3.7%	-5.6%
CCc1nnc(NC(=O)c2ccc(S(C)(=O)=O)cc2)s1	21.5%	-1.7	-1.8%	-53.0*	0.6%	28.8%	-1.2%
Cc1ccc(NC(=O)c2ccc3c(c2)NC(=O)CS3)nc1	-6.3%	-3.4	-11.5%	-56.6*	·	?	-9.4%
SMILES	POLH inh	PI4K2A block	POLK inh	PI5P4K alpha inh	POLB inh	Pol iota inh	ADP-Glo interf
CN(C)C(=S)NCc1ccccc1	-5.2%	-11.0	-0.8%	-54.4*	9.8%	5.8%	-7.2%
Cc1ccc(-c2ccc(CCC(=O)O)n2-c2ccc(C)c(Cl)c2)cc1	5.6%	0.2	-0.3%	·	?	15.6%	·
Cc1ccc([N+](=O)[O-])cc1NC(=O)CCSc1ccc(Cl)cc1	-15.0%	5.9	-15.0%	-70.2*	-0.3%	6.4%	-2.1%
O=C(N/N=C/c1cccc([N+](=O)[O-])c1)c1nc2ccccc2c(=O)[nH]1	-11.1%	4.0	-9.6%	-1.9	0.1%	-16.3%	·
NC(=O)[C@@H]1CCCNc2c(F)cc([N+](=O)[O-])cc2C(=O)N[C@@H](CCC(=O)O)C(=O)N[C@@H](CO)C(=O)N1	2.6%	2.4	-20.6%	-4.9	11.3%	?	·
Cc1cc(-c2csc(N)n2)c(C)n1CCC(C)C	-5.1%	?	-27.0%	-64.4*	-0.6%	?	-7.2%
Cc1cc(C)c(Cn2c(C(O)c3ccccc3)nc3ccccc32)c(C)c1 (stereo not drawn)	-19.7%	-10.7	-9.6%	·	9.6%	11.1%	·
Cc1ccc(CNc2ncnc3ccc(-c4ccoc4C)cc23)o1	·	-11.5	·	·	·	·	0.4%
Cc1cc(NC(=O)/C=C/c2ccco2)ccc1NC(=O)c1ccccc1	-10.7%	0.0	4.6%	-7.5	-1.6%	3.9%	·
COCCCNC(=O)c1ccc2c(=O)n(CC3CCCO3)c(=S)[nH]c2c1 (stereo not drawn)	-2.4%	-7.2	-25.0%	-3.4	-0.5%	i	-6.6%
C[C@H]1CN=C(Nc2ccccc2)N1CCCC1CCCCC1	-13.9%	-1.5	-3.6%	-0.3	44.6%	16.4%	-5.2%
CCOC(=O)c1c(-c2ccco2)csc1NC(=O)COC(=O)c1cnc(C)cn1	25.1µM*	-21.8	?	-51.2*	·	39.8µM*	0.4%
C=CCNCc1ccc(OC)cc1OC	·	-1.1	·	·	·	·	·
CCCOc1cccc(NC(=O)c2c(-c3ccccc3Cl)noc2C)c1	-19.4%	-2.3	-18.3%	·	13.1%	-2.8%	·
COc1cccc(CNC(=O)C(Cc2ccccc2)NS(=O)(=O)c2ccc3c(c2)oc(=O)n3C)c1 (stereo not drawn)	3.7%	-3.7	-7.5%	·	1.7%	?	·
O=C(O)CCN1C(=O)C(=C2CCCCCC2)SC1=S	-11.9%	-8.9	-14.6%	-10.0	?	?	·
CCOC(=O)N1CCN(C(=O)CCS(=O)(=O)c2ccc3c(c2)CCN3C(=O)CC)CC1	-10.3%	-1.2	10.2%	?	-3.3%	10.8%	-1.9%
COc1ccc(C(=O)N2CCCC2(C)C(=O)O)cc1C(F)(F)F (stereo not drawn)	·	-4.8	·	-87.0*	·	·	0.5%
COC(=O)[C@]1(CNC(C)=O)CC(=O)N(C)[C@@H]1c1ccccc1	·	2.6	·	·	·	·	·
CCOc1ccc(-n2c(SCC(=O)Nc3ccc4cn[nH]c4c3)nnc2-c2ccc(C(C)(C)C)cc2)cc1	·	0.5	·	·	·	·	·
